Source: PubChem BioAssay AID1159580 (chemical genetic matrix, 2015)
Hit rate of the full screen: of about 5,500 compounds, about 2,000 (36%) were called active. About 18% were inconclusive and are not listed. Rule as the data show it: active = normalized growth mostly below about 0.91 (no sharp cut-off); inconclusive = no clear call, values can overlap the other calls; inactive = mostly above about 0.92. The list shows a part of the results.

Assay: chemical genetic growth profiling, strain panel (AID 1159580);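 also: tested at 20 µM; growth read once vehicle control cultures reached saturation at 30 °C; 1 = growth at the plate median or of vehicle wells; lower values mean less growth of the strain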
Details: growth OD

Measured: normalized growth

CCCN1C[C@H](CSC)C[C@@H]2c3cccc4[nH]cc(c34)C[C@H]21
inactive: S. cerevisiae deletion strains, locus YKL009W, strain mrt4, active compounds read low 1.01 | S. cerevisiae deletion strains, locus YKL068W, active compounds read low 1.02 | S. cerevisiae deletion strains, locus YKL085W, strain MDH1 (second series), active compounds read low 1 | S. cerevisiae deletion strains, locus YKL085W, strain MDH1, active compounds read low 1 | S. cerevisiae deletion strains, locus YKL160W, strain elf1, active compounds read low 1.01 | S. cerevisiae deletion strains, locus YKL190W, strain CNB1, active compounds read low 0.995 | S. cerevisiae deletion strains, locus YKR001C, strain vps1, active compounds read low 1.02 | S. cerevisiae deletion strains, locus YKR026C, strain gcn3, active compounds read low 1.02 | S. cerevisiae deletion strains, locus YKR091W, strain srl3, active compounds read low 0.997 | S. cerevisiae deletion strains, locus YLL001W, strain dnm1, active compounds read low 1 | S. cerevisiae deletion strains, locus YLL026W, active compounds read low 1.01 | S. cerevisiae deletion strains, locus YLL041C, strain sdh2, active compounds read low 0.995 | S. cerevisiae deletion strains, locus YLR027C, strain aat2, active compounds read low 1 | S. cerevisiae deletion strains, locus YLR039C, strain RIC1, active compounds read low 1.11 | S. cerevisiae deletion strains, locus YLR058C, strain SHM2, active compounds read low 1.01 | S. cerevisiae deletion strains, locus YLR102C, strain apc9, active compounds read low 1.03 | S. cerevisiae deletion strains, locus YLR113W, strain HOG1, active compounds read low 1.06 | S. cerevisiae deletion strains, locus YLR221C, strain rsa3, active compounds read low 1 | S. cerevisiae deletion strains, locus YLR258W, strain gsy2, active compounds read low 1.01 | S. cerevisiae deletion strains, locus YLR262C, strain YPT6 (second series), active compounds read low 1.07 | S. cerevisiae deletion strains, locus YLR262C, strain YPT6, active compounds read low 1.09 | S. cerevisiae deletion strains, locus YLR268W, strain sec22, active compounds read low 1 | S. cerevisiae deletion strains, locus YLR320W, strain mms22, active compounds read low 0.984 | S. cerevisiae deletion strains, locus YLR330W, strain CHS5, active compounds read low 0.999 | S. cerevisiae deletion strains, locus YLR342W, strain FKS1 (second series), active compounds read low 1.01 | S. cerevisiae deletion strains, locus YLR342W, strain FKS1, active compounds read low 1 | S. cerevisiae deletion strains, locus YLR357W, strain rsc2, active compounds read low 0.982 | S. cerevisiae deletion strains, locus YLR370C, strain arc18, active compounds read low 1.01 | S. cerevisiae deletion strains, locus YLR371W, strain rom2, active compounds read low 1.02 | S. cerevisiae deletion strains, locus YLR384C, strain iki3, active compounds read low 1 | S. cerevisiae deletion strains, locus YLR418C, strain cdc73, active compounds read low 0.985 | S. cerevisiae deletion strains, locus YML016C, strain PPZ1, active compounds read low 0.998 | S. cerevisiae deletion strains, locus YML032C, strain rad52, active compounds read low 1.03 | S. cerevisiae deletion strains, locus YML120C, strain ndi1, active compounds read low 1.02 | S. cerevisiae deletion strains, locus YML124C, strain tub3, active compounds read low 1.02 | S. cerevisiae deletion strains, locus YMR058W, strain fet3, active compounds read low 0.999 | S. cerevisiae deletion strains, locus YMR078C, strain ctf18, active compounds read low 1.03 | S. cerevisiae deletion strains, locus YMR125W, strain sto1, active compounds read low 1.02 | S. cerevisiae deletion strains, locus YMR129W, active compounds read low 1.02 | S. cerevisiae deletion strains, locus YMR205C, strain PFK2, active compounds read low 1.02 | S. cerevisiae deletion strains, locus YMR223W, strain ubp8, active compounds read low 1.02 | S. cerevisiae deletion strains, locus YMR231W, strain pep5, active compounds read low 1.02 | S. cerevisiae deletion strains, locus YMR263W, strain SAP30, active compounds read low 0.979 | S. cerevisiae deletion strains, locus YMR307W, strain GAS1, active compounds read low 1.03 | S. cerevisiae deletion strains, locus YNL067W, strain RPL9B, active compounds read low 0.975 | S. cerevisiae deletion strains, locus YNL071W, strain lat1, active compounds read low 1.02 | S. cerevisiae deletion strains, locus YNL128W, strain TEP1, active compounds read low 0.984 | S. cerevisiae deletion strains, locus YNL153C, strain GIM3, active compounds read low 0.983 | S. cerevisiae deletion strains, locus YNL183C, strain NPR1, active compounds read low 0.991 | S. cerevisiae deletion strains, locus YNL209W, strain ssb2, active compounds read low 1 | S. cerevisiae deletion strains, locus YNL233W, strain BNI4, active compounds read low 0.981 | S. cerevisiae deletion strains, locus YNL248C, strain rpa49, active compounds read low 0.945 | S. cerevisiae deletion strains, locus YNL250W, strain rad50, active compounds read low 1 | S. cerevisiae deletion strains, locus YNL271C, strain bni1, active compounds read low 1.02 | S. cerevisiae deletion strains, locus YNL298W, strain CLA4, active compounds read low 1.02 | S. cerevisiae deletion strains, locus YNL307C, strain MCK1, active compounds read low 1.03 | S. cerevisiae deletion strains, locus YNL322C, strain KRE1 (second series), active compounds read low 1.01 | S. cerevisiae deletion strains, locus YNL322C, strain KRE1, active compounds read low 1 | S. cerevisiae deletion strains, locus YNR049C, strain mso1, active compounds read low 1.01 | S. cerevisiae deletion strains, locus YNR052C, strain pop2, active compounds read low 1.02 | S. cerevisiae deletion strains, locus YOL006C, strain TOP1, active compounds read low 0.966 | S. cerevisiae deletion strains, locus YOL012C, strain htz1 0.77 | S. cerevisiae deletion strains, locus YOL147C, strain pex11, active compounds read low 1.02 | S. cerevisiae deletion strains, locus YOR001W, strain rrp6, active compounds read low 0.983 | S. cerevisiae deletion strains, locus YOR061W, strain CKA2, active compounds read low 0.992 | S. cerevisiae deletion strains, locus YOR069W, strain VPS5, active compounds read low 0.989 | S. cerevisiae deletion strains, locus YOR070C, strain gyp1, active compounds read low 0.997 | S. cerevisiae deletion strains, locus YOR080W, strain dia2, active compounds read low 1.02 | S. cerevisiae deletion strains, locus YOR083W, strain WHI5, active compounds read low 0.966 | S. cerevisiae deletion strains, locus YOR106W, strain vam3, active compounds read low 1.01 | S. cerevisiae deletion strains, locus YOR136W, strain idh2, active compounds read low 1.02 | S. cerevisiae deletion strains, locus YOR144C, strain elg1, active compounds read low 1.01 | S. cerevisiae deletion strains, locus YOR184W, strain ser1, active compounds read low 1.05 | S. cerevisiae deletion strains, locus YOR231W, strain MKK1, active compounds read low 1.08 | S. cerevisiae deletion strains, locus YOR265W, strain rbl2, active compounds read low 1.02 | S. cerevisiae deletion strains, locus YOR270C, strain vph1, active compounds read low 1.07 | S. cerevisiae deletion strains, locus YOR290C, strain snf2, active compounds read low 1 | S. cerevisiae deletion strains, locus YOR316C, strain cot1, active compounds read low 1.02 | S. cerevisiae deletion strains, locus YPL051W, strain arl3, active compounds read low 1.01 | S. cerevisiae deletion strains, locus YPL055C, strain LGE1, active compounds read low 0.946 | S. cerevisiae deletion strains, locus YPL078C, strain atp4, active compounds read low 1.01 | S. cerevisiae deletion strains, locus YPL106C, strain sse1, active compounds read low 1.03 | S. cerevisiae deletion strains, locus YPL240C, strain hsp82, active compounds read low 1.01 | S. cerevisiae deletion strains, locus YPL241C, strain CIN2, active compounds read low 1.03 | S. cerevisiae deletion strains, locus YPL256C, strain CLN2, active compounds read low 1.06 | S. cerevisiae deletion strains, locus YPR119W, strain clb2, active compounds read low 1.02 | S. cerevisiae deletion strains, locus YPR141C, strain kar3, active compounds read low 1.01 | S. cerevisiae deletion strains, locus YPR163C, strain tif3, active compounds read low 1.02 | S. cerevisiae deletion strains, locus YPR167C, strain met16, active compounds read low 1.02 | S. cerevisiae deletion strains, strain wtn01, active compounds read low 0.995 | S. cerevisiae strains, strain wild type, active compounds read low 0.997
